Values joined by “and” are separate entries in the source; they are usually repeats but may differ in a detail not shown here. Identical values can stand only once. Records with an inconclusive call do not appear. Active and inactive are the calls of the source. Unless noted, the call rests on the fitted dose curve.
Columns and labels:
[1] = target: Estrogen receptor (Homo sapiens) (UniProt P03372); experiment: qHTS assay for small molecule antagonists of estrogen receptor alpha signaling (AID 588513; active means well fitted curve in the direction sought with a large enough effect in the signal ratio, with a control signal flat, not every such curve was filed as active; the % refers to the signal ratio; further: on the % scale 0 is the no-effect control and ±100 the full control effect)
Outline: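 Antagonist-mode qHTS in ER-alpha-UAS-bla HEK 293 cells: compound titration, 0.5nM estradiol for 18 h, CCF4 fluorescence, Hill-derived IC50.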

[2] = target: Estrogen receptor (Homo sapiens) (UniProt P03372); experiment: qHTS assay for small molecule agonists of estrogen receptor alpha signaling (AID 588514); further: nearly all actives have a fitted effect of over 70% in size; further: potency means the concentration at half of the fitted maximal effect;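 on activation: 0% = vehicle only and 100% = reference agonist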
Outline: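 ER-alpha-UAS-bla GripTite HEK 293 cells in medium with 2% charcoal/dextran-treated FBS were treated with compound titrations at 37 C for 18 hrs; beta-lactamase reporter read by CCF4 fluorescence after 2 hrs at RT.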

[3] = target: Androgen receptor (Homo sapiens) (UniProt P10275); experiment: qHTS assay for small molecule agonists of androgen receptor signaling (AID 588515; active means well fitted curve in the direction sought with a large enough effect in the signal ratio, with a control signal flat; the % refers to the signal ratio; further: on the % scale 0 is the no-effect control and ±100 the full control effect); conditions: AR-UAS-bla HEK293, beta-lactamase ratio, agonist 16 h; active compounds read high
Outline: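 EC50 and efficacy came from Hill fits of titrations (up to 92 uM) normalized to 30 nM R1881 as 100% and DMSO as 0%. Compound exposure was 16 h at 37 C on AR-UAS-bla HEK293 cells, with a 405/460/530 nm CCF4 fluorescence read.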

[4] = target: Bile acid receptor (Homo sapiens) (UniProt Q96RI1); experiment: qHTS assay for small molecule antagonists of farnesoid X receptor signaling (AID 588526); further: on the % scale 0 is the no-effect control and ±100 the full control effect
Outline: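 Concentration-response titrations were fitted to the Hill equation for half-maximal inhibition and maximal response, with data normalised to 50 uM chenodeoxycholic acid and DMSO control wells. Cells: FXR-UAS-bla HEK293T, dialyzed FBS.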

[5] = target: Glucocorticoid receptor (Homo sapiens) (UniProt P04150); experiment: qHTS assay for small molecule agonists of glucocorticoid receptor signaling (AID 588532; active means well fitted curve in the direction sought with a large enough effect in the signal ratio, with a control signal flat; the % refers to the signal ratio;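 further: 100% = dexamethasone at 0.1 µM and 0% = DMSO only wells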); conditions: HeLa MMTV-bla, beta-lactamase ratio, agonist, 18 h; active compounds read high; percent of dexamethasone control, DMSO zero
Outline: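 Stimulation of a glucocorticoid response element-driven beta-lactamase gene was measured in HeLa cells. Responses were scaled between DMSO basal and 0.1 uM dexamethasone, then fitted for half-maximal stimulation.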

[6] = qHTS assay for small molecule activators of the nuclear factor-kappa B (NF-kB) signaling pathway (AID 651749; active means well fitted activation curve with a large enough effect in the signal ratio; the % refers to the signal ratio; further: series mostly up to about 77 µM; % of control where 0% means no effect); conditions: NF-kB-bla ME-180 cells, beta-lactamase FRET ratio, 16 h; activation: active compounds read high
Outline: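 ME-180 cells stably carrying a beta-lactamase reporter under an NF-kB response element were exposed to compound or DMSO vehicle for 16 hr at 37C, 5% CO2. Pathway activation was read by FRET, since reporter expression disrupts FRET.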

[7] = qHTS assay for small molecule activators of the human pregnane X receptor (PXR) signaling pathway (AID 720659; call rule not given here; further: 0% is about no effect)
[8] = target: Glucocorticoid receptor (Homo sapiens) (UniProt P04150); experiment: qHTS assay for small molecule antagonists of glucocorticoid receptor signaling (AID 588533; active means well fitted inhibition curve with a large enough effect in the signal ratio, with a control signal flat, not every such curve was filed as active; the % refers to the signal ratio;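 further: cells stimulated with 2 nM dexamethasone as agonist; on the % scale 0 is the no-effect control and ±100 the full control effect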)
Outline: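 Antagonist-mode qHTS: compound titrations added to GRE-bla HeLa cells, then dexamethasone 2 nM final; 18 h, 37 C. CCF4 FRET fluorescence normalized to dexamethasone and DMSO; IC50 from Hill fit.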

[9] = target: Peroxisome proliferator-activated receptor gamma (Homo sapiens) (UniProt P37231); experiment: qHTS assay for small molecule antagonists of peroxisome proliferator-activated receptor gamma signaling (AID 588537; active means well fitted inhibition curve with a large enough effect in the signal ratio, with a control signal flat, not every such curve was filed as active; the % refers to the signal ratio;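 further: reporter cells co-stimulated with 50 nM rosiglitazone agonist during compound treatment; % of control where 0% means no effect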)
Outline: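 PPAR-gamma-UAS-bla HEK293 cells (3000/well, 1% charcoal/dextran-stripped FBS) were preincubated 6-6.5 h at 37 C, given titrated compounds, then stimulated with 50 nM rosiglitazone for 16 h. Beta-lactamase activity was read with CCF4 dye; IC50 came from Hill fits.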

Chain of Bile acid receptor (Homo sapiens) (Q96RI1 whole entry, looked up): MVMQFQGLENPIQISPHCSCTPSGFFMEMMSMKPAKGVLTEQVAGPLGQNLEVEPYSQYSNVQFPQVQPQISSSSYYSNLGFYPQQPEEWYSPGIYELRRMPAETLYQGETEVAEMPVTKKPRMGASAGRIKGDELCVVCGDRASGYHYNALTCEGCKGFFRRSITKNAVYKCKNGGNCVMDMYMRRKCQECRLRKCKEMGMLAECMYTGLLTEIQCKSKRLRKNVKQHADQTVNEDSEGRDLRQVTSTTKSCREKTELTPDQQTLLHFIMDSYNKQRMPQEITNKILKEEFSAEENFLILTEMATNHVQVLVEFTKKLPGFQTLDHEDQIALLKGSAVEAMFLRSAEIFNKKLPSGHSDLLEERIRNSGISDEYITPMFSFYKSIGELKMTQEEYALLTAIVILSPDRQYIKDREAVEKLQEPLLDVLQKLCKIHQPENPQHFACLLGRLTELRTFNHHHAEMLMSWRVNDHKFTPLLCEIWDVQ
Chain of Androgen receptor (Homo sapiens) (P10275 whole entry, looked up): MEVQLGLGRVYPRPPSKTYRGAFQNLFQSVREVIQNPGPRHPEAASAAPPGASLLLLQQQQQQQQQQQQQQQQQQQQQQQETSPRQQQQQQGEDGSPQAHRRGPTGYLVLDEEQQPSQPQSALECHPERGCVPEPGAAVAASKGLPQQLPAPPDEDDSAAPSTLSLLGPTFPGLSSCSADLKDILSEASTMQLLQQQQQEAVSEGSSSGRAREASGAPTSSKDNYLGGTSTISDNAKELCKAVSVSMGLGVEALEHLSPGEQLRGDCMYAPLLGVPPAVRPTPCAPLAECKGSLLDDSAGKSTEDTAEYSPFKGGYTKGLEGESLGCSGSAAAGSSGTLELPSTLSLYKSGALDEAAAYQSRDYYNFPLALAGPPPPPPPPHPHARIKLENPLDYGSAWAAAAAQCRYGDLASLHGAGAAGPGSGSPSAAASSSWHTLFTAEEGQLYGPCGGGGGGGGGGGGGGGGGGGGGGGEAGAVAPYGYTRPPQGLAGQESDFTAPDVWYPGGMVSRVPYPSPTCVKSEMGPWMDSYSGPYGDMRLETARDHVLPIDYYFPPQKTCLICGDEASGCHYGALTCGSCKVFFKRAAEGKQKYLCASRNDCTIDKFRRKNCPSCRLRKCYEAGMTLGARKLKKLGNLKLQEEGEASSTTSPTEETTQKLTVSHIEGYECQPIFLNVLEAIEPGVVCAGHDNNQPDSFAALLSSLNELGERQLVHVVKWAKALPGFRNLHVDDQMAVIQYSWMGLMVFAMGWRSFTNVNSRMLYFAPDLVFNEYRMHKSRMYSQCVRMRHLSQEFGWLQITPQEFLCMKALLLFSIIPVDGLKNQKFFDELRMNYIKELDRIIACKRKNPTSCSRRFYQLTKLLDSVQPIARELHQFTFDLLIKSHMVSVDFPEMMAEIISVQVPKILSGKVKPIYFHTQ
Chain of Glucocorticoid receptor (Homo sapiens) (P04150 whole entry, looked up): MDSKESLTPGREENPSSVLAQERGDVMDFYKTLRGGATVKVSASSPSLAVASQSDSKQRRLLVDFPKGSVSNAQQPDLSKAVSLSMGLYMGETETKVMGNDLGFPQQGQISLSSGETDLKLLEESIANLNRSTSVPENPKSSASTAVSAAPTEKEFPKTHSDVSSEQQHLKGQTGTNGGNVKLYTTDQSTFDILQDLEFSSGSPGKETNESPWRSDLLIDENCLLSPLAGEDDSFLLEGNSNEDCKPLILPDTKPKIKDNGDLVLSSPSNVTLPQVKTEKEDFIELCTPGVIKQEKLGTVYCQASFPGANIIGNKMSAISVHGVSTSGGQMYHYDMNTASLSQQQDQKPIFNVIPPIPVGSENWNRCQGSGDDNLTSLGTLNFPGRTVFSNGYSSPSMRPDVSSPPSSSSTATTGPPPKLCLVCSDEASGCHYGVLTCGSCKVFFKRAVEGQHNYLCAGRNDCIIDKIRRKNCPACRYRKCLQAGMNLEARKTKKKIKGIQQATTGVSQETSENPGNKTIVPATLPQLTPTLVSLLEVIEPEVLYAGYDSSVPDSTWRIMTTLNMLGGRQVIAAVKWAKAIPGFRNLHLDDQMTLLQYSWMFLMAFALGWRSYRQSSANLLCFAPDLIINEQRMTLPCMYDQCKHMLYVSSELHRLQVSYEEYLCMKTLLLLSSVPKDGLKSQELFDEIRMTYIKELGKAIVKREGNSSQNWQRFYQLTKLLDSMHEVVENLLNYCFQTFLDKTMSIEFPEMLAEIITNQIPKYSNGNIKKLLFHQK
Chain of Peroxisome proliferator-activated receptor gamma (Homo sapiens) (P37231 whole entry, looked up): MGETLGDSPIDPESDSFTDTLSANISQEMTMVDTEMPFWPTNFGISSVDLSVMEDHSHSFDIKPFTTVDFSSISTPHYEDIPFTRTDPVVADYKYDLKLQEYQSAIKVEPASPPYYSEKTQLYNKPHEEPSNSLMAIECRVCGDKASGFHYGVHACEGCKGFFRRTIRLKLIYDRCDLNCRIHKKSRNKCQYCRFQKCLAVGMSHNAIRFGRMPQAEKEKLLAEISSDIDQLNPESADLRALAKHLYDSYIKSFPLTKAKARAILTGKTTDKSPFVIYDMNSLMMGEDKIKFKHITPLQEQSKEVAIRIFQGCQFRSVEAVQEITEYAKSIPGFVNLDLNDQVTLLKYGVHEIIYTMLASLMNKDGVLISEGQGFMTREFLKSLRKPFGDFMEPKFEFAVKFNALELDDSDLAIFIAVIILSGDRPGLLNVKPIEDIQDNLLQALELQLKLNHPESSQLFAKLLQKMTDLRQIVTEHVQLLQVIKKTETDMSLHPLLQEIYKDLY
Chain of Estrogen receptor (Homo sapiens) (P03372 whole entry, looked up): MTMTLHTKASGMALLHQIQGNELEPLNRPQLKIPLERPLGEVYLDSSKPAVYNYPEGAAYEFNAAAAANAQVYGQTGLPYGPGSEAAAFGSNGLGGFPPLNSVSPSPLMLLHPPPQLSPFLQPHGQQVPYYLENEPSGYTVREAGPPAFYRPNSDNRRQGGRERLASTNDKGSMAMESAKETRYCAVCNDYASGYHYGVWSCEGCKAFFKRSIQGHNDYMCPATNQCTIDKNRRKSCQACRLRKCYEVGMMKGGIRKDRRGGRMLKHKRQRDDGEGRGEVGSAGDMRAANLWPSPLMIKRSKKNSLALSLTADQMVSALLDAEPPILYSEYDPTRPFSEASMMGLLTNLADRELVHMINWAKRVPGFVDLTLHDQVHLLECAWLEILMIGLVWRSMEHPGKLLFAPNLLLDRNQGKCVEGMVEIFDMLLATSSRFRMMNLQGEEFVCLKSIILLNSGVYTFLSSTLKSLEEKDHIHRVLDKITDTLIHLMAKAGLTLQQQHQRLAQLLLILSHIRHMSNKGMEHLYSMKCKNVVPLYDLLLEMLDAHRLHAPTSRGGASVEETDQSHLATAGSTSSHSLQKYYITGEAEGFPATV

CCS(=O)CCSP(=O)(OC)OC (stereo not drawn)
inactive: Potency [1] | Potency [2] | activation [3] 7.09% | outcome [4] | activation [5] 2.31% | activation [6] -0.59% | outcome [7]

CCC(=O)Nc1ccc(Cl)c(Cl)c1
inactive: activation [3] 16.4% | outcome [7]

CC(C)N1C(=O)c2ccccc2NS1(=O)=O
inactive: Potency [1] | Potency [2] | activation [5] 4.24% | activation [6] -0.185% | outcome [7]

CCCCSP(=O)(SCCCC)SCCCC
inactive: outcome [4] | activation [5] -15% | Potency [8] | Potency [9]

CCc1cccc(C)c1N(C(=O)CCl)C(C)COC (stereo not drawn)
inactive: activation [6] -1.58%

COc1nc(NC(C)C)nc(NC(C)C)n1
inactive: Potency [1] | Potency [2] | outcome [4] | Potency [9] | activation [6] -2.09% | outcome [7]

N#Cc1c(Cl)cccc1Cl
inactive: Potency [1] | Potency [2] | activation [5] 0.597% | Potency [8] | activation [6] -0.285% | outcome [7]

CC(C)(C)C(=O)C(Oc1ccc(Cl)cc1)n1cncn1 (stereo not drawn)
inactive: activation [5] -3.08% and -1.34% | Potency [9] | activation [6] -2.3% and -1.59%
active: Potency [2] 39.8 µM

COP(N)(=O)SC (stereo not drawn)
inactive: Potency [1] | Potency [2] | outcome [4] | activation [5] -1.71% and 14.7% | Potency [8] | activation [6] 0.304% and 1.6% | outcome [7]

O=C(O)COc1cc(Cl)c(Cl)cc1Cl
inactive: activation [3] -1.88% | outcome [4] | activation [5] -6.14% | Potency [9]

CC(C)Nc1nc(Cl)nc(NC(C)C)n1
inactive: Potency [2] | Potency [9]
